“And” between values parts separate entries of the source, which are not always exact repeats. Equal entries are not always repeated. Results filed as inconclusive are left out. The source made the active and inactive calls. Calls come from the whole dose curve; as a rule, active = well fitted curve in the direction sought with a large enough effect; inconclusive = small, poorly fitted or top-dose-only effect, or another doubt; inactive = no such curve, though single readings can be large; an effect the other way counts as inactive or inconclusive.
Assays:
[1] = Viability qHTS for spleen associated tyrosine kinase inhibitor (SYKi) naive MV4-11 cells (AID 1963823); note: nearly all actives have a fitted effect of over 40% in size; note: potency is the fitted concentration of half-maximal effect
Summary of the method: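 CellTiter-Glo luminescence, 10 min room-temperature incubation, gave viability. Cells: naive MV4-11 (500/well), treated 72 hr at 37 C, 5% CO2.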

[2] = Viability qHTS for spleen associated tyrosine kinase inhibitor (SYKi) drug resistant MV4-11 cells (AID 1963824); note: nearly all actives have a fitted effect of over 35% in size; note: potency is the fitted concentration of half-maximal effect
Summary of the method: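 SYK-inhibitor-resistant MV4-11 AML cells were seeded at 500 per well onto compound and cultured 72 hours (37 °C, 5% CO2). CellTiter-Glo was then added, and after 10 min at room temperature, luminescence gave viability.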

[3] = Quantitative highthroughput screen to assess conditional lethalithy of P12 Ichikawa cells grown in Human Plasma-Like Medium with dialyzed fetal bovine serum (HPLM+ds) (AID 1963879); conditions: Potency: viability; note: series mostly up to about 46 µM; nearly all actives have a fitted effect of over 35% in size
Summary of the method: (§1)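 Each medium arm—HPLM with 10% dialyzed FBS, or RPMI1640 with 5 mM glucose and 10% untreated or dialyzed FBS—was screened against an 11-point, 3-fold compound titration for 48 h at 37 °C, with CellTiter-Glo luminescence as endpoint.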

[4] = Quantitative highthroughput screen to assess conditional lethalithy of P12 Ichikawa cells grown in RPMI1640 with dialyzed fetal bovine serum (RPMI+ds) (AID 1963880); conditions: Potency: P12-Ichikawa viability; note: nearly all actives have a fitted effect of over 35% in size; note: potency is the fitted concentration of half-maximal effect;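 for Viability: 100% = DMSO wells and 0% = empty wells on each plate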
Summary of the method: as §1

[5] = Quantitative highthroughput screen to assess conditional lethalithy of P12 Ichikawa cells grown in RPMI1640 with untreated serum (RPMI+s) (AID 1963881); conditions: Potency: viability; note: nearly all actives have a fitted effect of over 35% in size; note: potency is the fitted concentration of half-maximal effect;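 for Viability: series mostly up to about 46 µM; 100% = DMSO wells and 0% = empty wells without cells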
Summary of the method: as §1

[6] = Cellular viability qHTS for adrenocortical cancer (ACC) cell line SW-13 (AID 1963989); conditions: SW-13 ACC cells viability, CellTiter-Glo, 48 h; activity (max response): active compounds read low; note: nearly all actives have a fitted effect of over 65% in size; note: potency is the fitted concentration of half-maximal effect;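 for activity (max response): cells grown in serum-free medium with ITS supplement; % is set by controls: 0 for no effect and ±100 for the full control effect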
Summary of the method: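 Luminescent ATP read-out (CellTiter-Glo, 20 min at room temperature) measured metabolically competent SW-13 cells after 48 h compound treatment. Final concentrations spanned up to 46 uM; bortezomib served as positive control.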

[7] = Cellular viability qHTS for adrenocortical cancer (ACC) cell line NCI-H295R (AID 1963990); note: nearly all actives have a fitted effect of over 60% in size; note: potency is the fitted concentration of half-maximal effect
Summary of the method: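 IC50 and maximal efficacy derive from four-parameter logistic modelling of titration curves, with reads scaled between DMSO-only wells (0%) and doxorubicin hydrochloride (100% inhibition). Compounds spanned up to 46 uM over 48 h.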

[8] = Quantitative highthroughput screen to assess conditional lethalithy of NOMO1 cells grown in Human Plasma-Like Medium with dialyzed fetal bovine serum (HPLM+ds) (AID 1963878); note: nearly all actives have a fitted effect of over 35% in size; note: potency is the fitted concentration of half-maximal effect;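 for Viability: 100% = DMSO wells and 0% = empty wells on each plate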
Summary of the method: as §1

[9] = Quantitative highthroughput screen to assess conditional lethalithy of SEM cells grown in RPMI1640 with unreated serum (RPMI+s) (AID 1963883); note: nearly all actives have a fitted effect of over 35% in size; note: potency is the fitted concentration of half-maximal effect;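 for Viability: 100% = DMSO wells and 0% = empty wells without cells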
Summary of the method: as §1

[10] = Quantitative highthroughput screen to assess conditional lethalithy of SEM cells grown in Human Plasma-Like Medium with dialyzed fetal bovine serum (HPLM+ds) (AID 1963882); note: nearly all actives have a fitted effect of over 35% in size; note: potency is the fitted concentration of half-maximal effect; for Viability: series mostly up to about 46 µM
Summary of the method: as §1

[11] = Quantitative highthroughput screen to assess conditional lethalithy of SEM cells grown in RPMI1640 with dialyzed fetal bovine serum (RPMI+ds) (AID 1963884); note: nearly all actives have a fitted effect of over 35% in size; note: potency is the fitted concentration of half-maximal effect;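 for Viability: series mostly up to about 46 µM; 100% = DMSO control wells and 0% = empty wells without cells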
Summary of the method: as §1

Nc1ncnc2c1c(-c1cccc(OCc3ccccc3)c1)cn2C1CC(CN2CCC2)C1 (stereo not given)
active: Potency [1] 580 nM | Potency [2] 920 nM
inactive: Potency [3] | Potency [4] | Potency [5] | activity (max response) [6] 12.1% | Potency [7]

C#Cc1cccc(Nc2ncnc3cc(OCCOC)c(OCCO)cc23)c1
active: Potency [1] 1480 nM | Potency [2] 2630 nM | Potency [8] 9350 nM | Potency [9] 20900 nM | Potency [6] 6310 nM

CNC(=O)c1c(F)cccc1Nc1nc(Nc2cc3c(cc2OC)CCN3C(=O)CN(C)C)nc2[nH]ccc12
active: Potency [1] 2.59 µM and 4.68 µM | Potency [2] 2.91 µM and 4.68 µM | Potency [8] 16600 nM | Potency [10] 590 nM | Potency [9] 469 nM | Potency [11] 296 nM | Potency [7] 1120 nM

C=CC(=O)Nc1cccc(Oc2nc(Nc3ccc(N4CCN(C)CC4)cc3)ncc2Cl)c1
inactive: Potency [8]
active: Potency [1] 206 nM | Potency [2] 517 nM and 525 nM | Potency [10] 2350 nM | Potency [9] 833 nM | Potency [11] 1870 nM | Potency [7] 2510 nM

CNC(=O)c1c(-c2ccc(F)cc2)oc2cc(N(CCO)S(C)(=O)=O)c(C3CC3)cc12
inactive: Potency [1] | Potency [2] | activity (max response) [6] -0.986% | Potency [7]
active: Potency [8] 8330 nM | Potency [4] 5900 nM | Potency [5] 6620 nM | Potency [10] 1320 nM | Potency [11] 264 nM

O=C(O)CCCc1c[nH]c2ccccc12
inactive: Potency [1] | Potency [2] | Potency [8] | Potency [4] | Potency [5] | Potency [10] | Potency [9] | Potency [11] | activity (max response) [6] 1.46% | Potency [7]

Source: PubChem BioAssay (NCATS)
